NPC1 prom act: qHTS Assay for NPC1 Promoter Activators. Huh7 NPC1 promoter luciferase reporter, 24 h. AID 485313, 2010. 2.4% of 320,000 active. Potency, µM (doses to about 9.22 µM), actives largely listed as activators; also: nearly all actives have a fitted effect of over 60% in size
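Readout is luciferase luminescence, reflecting NPC1 promoter activation in stably transfected Huh7 cells after 24 h compound exposure at 37 °C in reduced-serum medium with 10% FBS.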
SMN2 splice up: qHTS Assay for Enhancers of SMN2 Splice Variant Expression. 2.8% of 210,000 active. HEK293 SMN2-luciferase splicing reporter, luminescence, 30-36 h. Potency, µM (doses to about 46.1 µM), hits mostly activators. AID 1458, 2008; also: nearly all actives have a fitted effect of over 55% in size
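qHTS luciferase splicing reporter: luminescence rises when SMN2 exon 7 is included in transfected HEK293 cells. Compound exposure lasted 30-36 h at 37C, with 4.5 mM final sodium butyrate as control, followed by a ONE-Glo read.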
ELG1 genotox: qHTS screen for small molecules that induce genotoxicity in human embryonic kidney (HEK293T) cells expressing luciferase-tagged ELG1; HEK293T ELG1-luciferase reporter, luminescence, 16 h; Potency, µM (series often up to 46 µM), most hits filed as activators; 1.3% of 330,000 active; also: nearly all actives have a fitted effect of over 60% in size
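After overnight (16 hr) compound treatment at 37 °C, ELG1-luciferase HEK293T cells were lysed with ONE-Glo; luminescence quantified 30 min later at room temperature.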
FLuc counter: qHTS profiling assay for firefly luciferase inhibitor/activator using purifed enzyme and Km concentrations of substrates (counterscreen for miR-21 project); Potency, µM (highest dose often 57.5 µM), most hits filed as inhibitors; 6.9% of 360,000 active; purified FLuc, Km substrates, luminescence inhibition; also: nearly all actives have a fitted effect of over 55% in size
Target sequence (P08659 whole entry, looked up): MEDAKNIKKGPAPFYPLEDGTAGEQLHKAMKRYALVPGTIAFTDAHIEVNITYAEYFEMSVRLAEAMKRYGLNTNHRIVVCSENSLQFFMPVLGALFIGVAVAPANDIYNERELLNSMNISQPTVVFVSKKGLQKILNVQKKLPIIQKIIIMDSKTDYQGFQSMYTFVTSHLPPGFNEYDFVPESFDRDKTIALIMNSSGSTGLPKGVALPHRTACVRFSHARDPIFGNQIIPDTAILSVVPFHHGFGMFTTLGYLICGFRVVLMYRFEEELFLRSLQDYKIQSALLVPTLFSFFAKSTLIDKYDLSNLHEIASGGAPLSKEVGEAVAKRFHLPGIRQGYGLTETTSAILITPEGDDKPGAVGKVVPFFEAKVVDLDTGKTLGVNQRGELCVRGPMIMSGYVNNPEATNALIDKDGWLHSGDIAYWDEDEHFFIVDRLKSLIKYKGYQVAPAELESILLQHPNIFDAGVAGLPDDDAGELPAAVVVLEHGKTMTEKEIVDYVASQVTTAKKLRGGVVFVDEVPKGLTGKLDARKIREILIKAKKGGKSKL
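Purified P. pyralis luciferase (10nM final) with 10uM D-luciferin and 10uM ATP (Km levels) in 50mM Tris acetate pH 7.5, 10mM Mg acetate, 0.01% Tween-20, 0.05% BSA; qHTS 6-point titration, ~60 µM downward; luminescence read.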
Rab9 promoter act: qHTS Assay for Rab9 Promoter Activators | Huh7 Rab9 promoter-luciferase reporter, luminescence, 24 h | Potency, µM (top dose mostly 9.22 µM), actives largely listed as activators | AID 485297, 2010 | 2.8% of 320,000 active; also: nearly all actives have a fitted effect of over 60% in size
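Huh7 cells stably carrying Rab9 promoter–luciferase reporter, plated 1500 cells/well, compound added after 2 h and incubated 24 h at 37 °C; luciferase luminescence then read after 10 min with detection reagent.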
p53 reactivation: qHTS assay for re-activators of p53 using a Luc reporter; AID 504706, 2011; Potency, µM (titrated, usually from 92.2 µM), most hits filed as activators; H1299 p53-A138V BP100-luciferase reporter, luminescence, 24 h; 0.063% of 320,000 active; also: nearly all actives have a fitted effect of over 45% in size
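p53-null H1299 cells stably carrying temperature-sensitive p53-A138V and a BP100-luciferase reporter were pinned with compounds (4-point, 1:5 series) and held 24 hrs at 37 deg C. Luminescence was read 10 min after detection reagent.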
Each line names hits and unclear results; the compound was inactive in the other large screens. Most compounds without a hit are left out; they make up all but 7.4% or so of the library. Calls follow the shape of the dose curve; as a rule, active = well fitted curve in the direction sought with a large enough effect; inconclusive = small, poorly fitted or top-dose-only effect, or another doubt; inactive = no such curve, though single readings can be large; an effect the other way counts as inactive or inconclusive.

O=C(/C=C/c1ccccc1Cl)c1ccccc(=O)c1O	FLuc counter inconclusive
CC(C)(C)c1nc2scc(-c3cccs3)c2c(=O)o1	FLuc counter 13µM (no result: SMN2 splice up)
Cc1ccc(-c2nc3cccnc3s2)cc1NC(=O)C(C)C	FLuc counter 11µM (no result: NPC1 prom act, SMN2 splice up, ELG1 genotox, Rab9 promoter act, p53 reactivation)
O=C(CN1CCN(Cc2ccc(F)cc2Cl)S1(=O)=O)Nc1ccc(F)cc1	none (no result: NPC1 prom act, SMN2 splice up, ELG1 genotox, Rab9 promoter act, p53 reactivation)
Cc1ccc(S(=O)(=O)N/N=C/c2cccn2-c2ccc(Cl)cc2)cc1	NPC1 prom act inconclusive, FLuc counter 0.54µM, Rab9 promoter act inconclusive
CC(=O)Nc1ccc(CNc2ncnc3ccc(-c4c(C)noc4C)cc23)cc1	ELG1 genotox 4.1µM (no result: SMN2 splice up)
O=C(Cc1cn2ccsc2n1)Nc1nc2c(s1)CCCC2	none
O=C(Nc1cccc(Br)c1)N1CCC(CN2CCCCCC2)CC1	none (no result: NPC1 prom act, SMN2 splice up, ELG1 genotox, Rab9 promoter act, p53 reactivation)
O=C1C2C3C=CC(C4CC34)C2C(=O)N1/N=C/c1ccc(-c2ccc(F)cc2[N+](=O)[O-])o1 (stereo not given)	FLuc counter 13µM
O=C1CCC(C(=O)NCc2ccccc2)N1 (stereo not given)	none (no result: SMN2 splice up, p53 reactivation)
COc1ccc2c(c1)CC/C2=N\OC(=O)c1cccc(C)c1	NPC1 prom act 3.5µM, ELG1 genotox inconclusive, FLuc counter 1.5µM, Rab9 promoter act inconclusive, p53 reactivation inconclusive
COc1ccc(C(=O)N(Cc2ccccc2)c2cccc(C)c2)cc1	NPC1 prom act inconclusive, ELG1 genotox 15µM, Rab9 promoter act inconclusive (no result: SMN2 splice up)
Cc1cc(NC(=O)c2ccccc2)sc1C	SMN2 splice up 11µM, FLuc counter 3.4µM (no result: NPC1 prom act, ELG1 genotox, Rab9 promoter act, p53 reactivation)
CCN(CC)CCCC(C)n1c(-c2ccccc2)nc2c(NCCOC)nc(C)nc21 (stereo not given)	none (no result: NPC1 prom act, ELG1 genotox, FLuc counter, Rab9 promoter act, p53 reactivation)
CS(=O)(=O)N1CCC2(CC1)CN(c1ncccn1)C2	none (no result: NPC1 prom act, ELG1 genotox, FLuc counter, Rab9 promoter act, p53 reactivation)
C=CCN=C1NN=C(c2cc(C)n(CC=C)c2C)CS1	ELG1 genotox inconclusive, FLuc counter 0.338µM
CC(C)c1nnc(N2C(=O)c3oc4ccccc4c(=O)c3C2c2ccccc2F)s1 (stereo not given)	none (no result: NPC1 prom act, ELG1 genotox, Rab9 promoter act, p53 reactivation)
CCC1C(=O)n2nc(-c3ccccc3)cc2N=C1C (stereo not given)	NPC1 prom act inconclusive, SMN2 splice up 13µM, ELG1 genotox inconclusive, FLuc counter 13µM, Rab9 promoter act 2.8µM, p53 reactivation inconclusive
COc1ccc(C(=O)Nc2ccc(C(F)(F)F)n(C)c2=O)cc1	NPC1 prom act 2.8µM, SMN2 splice up 14µM, ELG1 genotox inconclusive, FLuc counter inconclusive, Rab9 promoter act 2.2µM, p53 reactivation inconclusive
O=C(NCCc1ccccc1)c1ccc(Cn2c(SCc3ccccc3)nc3cccnc32)cc1	FLuc counter 6µM (no result: NPC1 prom act, SMN2 splice up, ELG1 genotox, Rab9 promoter act, p53 reactivation)
O=C(NCc1ccccc1)c1ccc(CSc2nc3cccnc3n2Cc2ccccc2F)cc1	none (no result: NPC1 prom act, SMN2 splice up, ELG1 genotox, Rab9 promoter act, p53 reactivation)
O=C(ONc1ccc(N=NC(=O)c2ccccc2O)cc1)c1ccccc1	NPC1 prom act inconclusive, ELG1 genotox 10µM, FLuc counter 8.5µM, Rab9 promoter act 4µM (no result: SMN2 splice up)
COc1ccc2oc(=O)cc(CN3CCN(c4ccc(F)cc4)CC3)c2c1	none (no result: NPC1 prom act, ELG1 genotox, Rab9 promoter act, p53 reactivation)
CCCC(=O)Nc1nnc(SCc2cc(=O)c3ccc(C)cc3[nH]2)s1	none (no result: NPC1 prom act, SMN2 splice up, ELG1 genotox, Rab9 promoter act, p53 reactivation)
Cc1cccc2c1-c1sc(C(=O)Nc3cccnc3)cc1CO2	NPC1 prom act inconclusive (no result: SMN2 splice up)
CCOc1ccc(OCc2cccc(C(=O)N/N=C/c3cccnc3)c2)cc1	NPC1 prom act 0.1µM, SMN2 splice up 0.13µM, ELG1 genotox 0.23µM, FLuc counter 1.5µM, Rab9 promoter act 0.1µM
COC(=O)c1ccccc1NC(=O)c1noc2c1CCCC2	FLuc counter 16.9µM
COc1ccc(-c2cc(C(=O)Nc3ccccc3)on2)cc1	SMN2 splice up inconclusive, ELG1 genotox inconclusive, FLuc counter 0.536µM
Cc1[nH]c2ccccc2c1/C=C(\C#N)C(=O)NC1CC1	NPC1 prom act inconclusive, ELG1 genotox inconclusive, FLuc counter 17µM, Rab9 promoter act inconclusive (no result: SMN2 splice up)
Nc1nc(SCC(=O)Nc2ccc(OC(F)(F)F)cc2)[nH]c(=O)c1NC(=O)c1ccc(Br)o1	none (no result: SMN2 splice up)
Cc1ccc(NC(=O)CNC(=O)c2ccc(Br)o2)nc1	none (no result: SMN2 splice up)
CC(C)CCNC(=O)c1ccc(NC(=O)C2=CSCCO2)cc1	ELG1 genotox inconclusive, FLuc counter inconclusive, Rab9 promoter act inconclusive (no result: SMN2 splice up)
COc1ccccc1Nc1nc(N)nc(-c2oc3ccccc3c2C)n1	none
COC(=O)c1ccccc1NC(=O)COc1ccc2c(c1)OCO2	Rab9 promoter act inconclusive (no result: SMN2 splice up, p53 reactivation)
O=C(COC(=O)c1nc(Cl)ccc1Cl)c1ccc(Cl)s1	FLuc counter inconclusive
COc1ccc2c(c1)CCc1sc(NC(=O)c3ccco3)nc1-2	ELG1 genotox inconclusive, FLuc counter 21µM, Rab9 promoter act inconclusive, p53 reactivation inconclusive
Oc1c(Cl)cc(Cl)cc1C=Nc1ccc2c(c1)OCCO2	FLuc counter 27µM, p53 reactivation inconclusive (no result: SMN2 splice up)
Fc1ccc(-c2nc(-c3cnccn3)no2)c(Cl)c1	NPC1 prom act 0.45µM, ELG1 genotox inconclusive, FLuc counter 2.4µM, Rab9 promoter act 0.32µM (no result: SMN2 splice up)
Nn1c(COc2ccc(Cl)cc2)nc2ccccc2c1=O	NPC1 prom act inconclusive, SMN2 splice up 14µM, ELG1 genotox inconclusive, FLuc counter inconclusive, Rab9 promoter act inconclusive, p53 reactivation inconclusive
O=[N+]([O-])c1ccc(O)c(/C=N/Nc2nn[nH]n2)c1	none
